Compounds with a hit are over-represented: about 2.4% of the library has one in this group of screens.
AmpC nodet inh: Promiscuous and Specific Inhibitors of AmpC Beta-Lactamase (assay without detergent); P00811; AmpC nitrocefin hydrolysis, absorbance 480 nm, no detergent; Potency, µM (top dose mostly 28.7 µM); 1.8% of 71,000 active; AID 585, 2007
Target sequence (P00811 whole entry, looked up): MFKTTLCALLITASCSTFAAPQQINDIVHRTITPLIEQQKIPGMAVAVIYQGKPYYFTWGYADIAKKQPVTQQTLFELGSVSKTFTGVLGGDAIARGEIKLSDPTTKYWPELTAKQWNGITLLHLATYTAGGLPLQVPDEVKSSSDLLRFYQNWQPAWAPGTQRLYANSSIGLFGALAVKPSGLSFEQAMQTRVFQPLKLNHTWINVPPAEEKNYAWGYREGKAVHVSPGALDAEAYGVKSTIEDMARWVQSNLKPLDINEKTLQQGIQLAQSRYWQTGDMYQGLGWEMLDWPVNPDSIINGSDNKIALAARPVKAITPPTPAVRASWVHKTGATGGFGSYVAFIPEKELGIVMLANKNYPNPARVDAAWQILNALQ
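Enzyme, pH 7.0 phosphate. Compound titrations were pre-incubated with AmpC for 15 min at room temperature before nitrocefin (stock 800 uM) addition; product formation was recorded at 480 nm every 20 s for 4 min.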
LT uptake inh: qHTS Assay for Anthrax Lethal Toxin Internalization. Cells, anthrax lethal toxin internalization, FRET ratio (460/530). Potency, µM (series often up to 40 µM), most hits filed as inhibitors. 0.67% of 70,000 active; also: nearly all actives have a fitted effect of over 50% in size
AmpC det inh: Promiscuous and Specific Inhibitors of AmpC Beta-Lactamase (assay with detergent); P00811; purified AmpC, nitrocefin hydrolysis with detergent; Potency, µM (titrated, usually from 28.7 µM); 0.09% of 71,000 active; active = well fitted curve in the direction sought with a large enough effect; inconclusive = small, poorly fitted or top-dose-only effect
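E. coli AmpC (5.3 nM) in 20 mM phosphate pH 7.0 with 0.01% Triton X-100, preincubated 15 min RT with compound; nitrocefin (2 uL of 800 uM stock) hydrolysis followed by 480 nm absorbance every 20 s over 4 min.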
SmPrx2 inh: Schistosoma Mansoni Peroxiredoxins (Prx2) | Schistosoma mansoni peroxiredoxin 2 (Prx2) | S. mansoni Prx2 activity coupled to TGR/GSH (TGR is thioredoxin glutathione reductase), NADPH fluorescence loss, qHTS | Potency, µM | 0.07% of 65,000 active | AID 448, 2006
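Coupled assay in which S. mansoni TGR passes NADPH reducing equivalents via glutathione to Prx2, which reduces H2O2. Compounds were preincubated 15 min at room temperature with 25 nM TGR/50 nM Prx2 mix. Kinetic NADPH fluorescence loss (ex 365/em 450 nm) was monitored.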
Hits are given with their value; n = inactive; u = inconclusive; x = not tested or not shown; ! = not confirmed by another sample; [ ] = dose if it differs, or a comment. Unless noted, calls follow the shape of the full dose curve.

SMILES | AmpC nodet inh | LT uptake inh | AmpC det inh | SmPrx2 inh
COC(=O)CNC(=O)[C@@]1(C)C=C[C@@H](Cc2ccccc2)N1C(C)=O | n | u | n | x
CC(=O)OC[C@@H]1O[C@@H](Oc2cc(OC(C)=O)c3c(=O)cc(-c4ccc(OC(C)=O)c(OC(C)=O)c4)oc3c2)[C@H](OC(C)=O)[C@H](OC(C)=O)[C@@H]1OC(C)=O | n | u | n | n
S=C([S-])NCCNC(=S)[S-].[Zn+2] | n | u | n | x
Cn1c(Cn2c(=O)sc3ccccc32)nnc1SCC(=O)Nc1cccc(Cl)c1 | n | n | n | n
O=C(Nc1cnn(Cc2ccc(F)cc2)c1)c1cc(-c2cccs2)on1 | 13µM[single pt active] | n | n | n
Cn1c(=O)c2cc(S(=O)(=O)NC(Cc3ccccc3)C(=O)NCc3ccco3)ccc2n(C)c1=O (configuration not stated) | 4µM[single pt active] | n | n | n
O=C(N1CCOCC1)N1CCN(c2ccccc2F)CC1 | 4µM[single pt active] | n | n | n
COc1ccc(NC(=O)/C=C\c2ccc(Cl)cc2)cc1 | n | u | n | n
Cc1ccc2c(c1)NC(=O)C(CC(=O)O)O2 (configuration not stated) | n | n | n | n
COc1cccc(-c2nc(NCc3ccccc3)c3ccccc3n2)c1 | n | n | n | n
CN(C)C(=O)Cn1nc(-c2ccccc2)c2ccccc2c1=O | n | n | n | n
O=S(=O)(NCc1ccccn1)c1cccc2cccnc12 | n | n | n | n
CN(c1ccccc1)S(=O)(=O)c1ccc(C(=O)Nc2nnc(-c3ccc(F)cc3)o2)cc1 | 10µM | n | n | n
C[N+]1(C)CCO[C@@](O)(c2ccc(-c3ccc([C@]4(O)C[N+](C)(C)CCO4)cc3)cc2)C1 | n | n | n | n
CCOC(=O)c1ccc(NC(=O)Nc2ccc(S(N)(=O)=O)cc2)cc1 | n | x | n | n
Nc1ncnc2c1ncn2[C@@H]1O[C@@H](C(=O)NC2CC2)[C@H](O)[C@@H]1O | n | n | n | n
O=C(O)/C=C\C(=O)N1Cc2cc3ccccc3nc2C1 | n[5.75 µM] | n[8 µM] | n[5.75 µM] | n
CC(C)(C)NC(=O)c1cccc(NC(=O)c2ccc(NC(=O)c3ccco3)cc2)c1 | n | u | n | n
COc1ccc2cc3cc(C(=O)NCCc4ccc(OC)c(OC)c4)oc3nc2c1 | n | 12.6µM | n | n
CCN1CCN(CCCNC(=O)c2cc3cc4ccc(OC)cc4nc3o2)CC1 | n | u | n | n
CO/N=C1/c2cc(OC)ccc2O[C@@H](c2cccc(OC)c2)[C@H]1O | x | n[8 µM] | x | x
COc1ccc(S(=O)(=O)Cc2ccc(C(=O)NCc3ccc(F)cc3)o2)cc1 | 4µM[single pt active] | u | n | n
Cc1cc(N2CCN(S(=O)(=O)c3ccc(Cl)cc3)CC2)c2ccccc2n1 | n | 10µM | n | x
CCC(C)NC(=O)CS(=O)Cc1nc(-c2cccc(C)c2)oc1C (configuration not stated) | 4µM[single pt active] | n | n | n
c1csc(Cc2nc(-c3ccc(-n4cccc4)cc3)no2)c1 | 12.6µM | n | n | n
SMILES | AmpC nodet inh | LT uptake inh | AmpC det inh | SmPrx2 inh
Cc1c(Cc2ccccc2)c(=O)oc2cc(OCc3nn[nH]n3)ccc12 | 10µM[single pt active] | u | n | n
Cn1c(C(=O)N2CCCC2)cc2c(=O)n(C)c3ccccc3c21 | n | n | n | n
CCN(CCNC(=O)C1CCCN(S(=O)(=O)c2cnc[nH]2)C1)c1ccccc1 (configuration not stated) | 3.98µM[single pt active] | n | n | n
CCCCNCC | n | x | n | x
CC(C)(C)c1ccc(/C=C/C(=O)Nc2ccc3c(c2)OCCO3)cc1 | x | 3.98µM | x | x
Cn1c(=O)oc2cc(S(=O)(=O)N3CCCC(C(=O)NCc4ccc5c(c4)OCO5)C3)ccc21 (configuration not stated) | 4µM[single pt active] | n | n | n
COC(=O)[C@@H]1C[C@@H]1[C@@H](NP(=O)(c1ccccc1)c1ccccc1)c1ccccc1 | n | n | n | x
O=C(NCCCN1CCOCC1)c1c(O)c2ccccc2[nH]c1=O | n | n | n | n
CCC(=O)n1nc(-c2ccco2)nc1SCc1ccccc1 | n | n | n | n
COc1cccc(C2CC(c3cccc(OC)c3)n3nc(N)nc3N2)c1 (configuration not stated) | 4µM[single pt active] | n | n | n
CS(=O)(=O)Nc1cccc(-c2nc(Nc3ccc(F)cc3)c3ccccc3n2)c1 | n | 10µM | n | n
COc1ccc(S(=O)(=O)Cc2ccc(C(=O)NCCc3ccc(S(N)(=O)=O)cc3)o2)cc1 | n | n | n | n
C1CCN2C[C@@H]3C[C@@H](CN4CCCC[C@H]34)[C@H]2C1 | n | n | n | n
CCNc1sc(C(=O)c2cccs2)c(N)c1-c1nc2ccccc2s1 | 0.02µM | u | n | n
O=C(Nc1cnn(Cc2ccc(Cl)cc2Cl)c1)c1noc2c1CCCC2 | 4µM[single pt active] | u | n | n

Source: PubChem BioAssay (National Center for Advancing Translational Sciences (NCATS))
